Data from the supplement of paper PMC10849652.
Of roughly 8,800 targets only a part is listed; those with a hit were picked by preference. About 0.5% of all pairs of compound and target were hits.

What was measured:
Test in all cases: log2 fold change, soluble protein after heating vs DMSO (PISA); higher = thermal stabilisation; K562 lysate, 10 uM; active = over 0.2 and 3.5 SD of the protein, either way, in both replicates (recomputed)
[1] = compound: NCC(=O)Nc1ccc(-n2nc(C(F)(F)F)cc2-c2ccc3c(ccc4ccccc43)c2)cc1
How it was run: (§1)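 K562 pellets were dounce-homogenised in PBS pH 7.4 containing 1 mM MgCl2, and the crude extract, at 1 mg/mL protein, was exposed to 10 μM compound for 30 min. Aliquots were heated for 3 min across 48°C-58°C, pooled, brought to 0.5% NP-40 at 4°C and spun at 21,000xg for 90 min, with the supernatant taken as soluble protein. TMTpro 16plex LC-MS/MS with equalised channel sums quantified that protein. Values are log-two fold changes in thermal stability relative to solvent controls, taken from duplicates.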

vorinostat = compound: O=C(CCCCCCC(=O)Nc1ccccc1)NO [vorinostat]
How it was run: as §1

silmitasertib = compound: O=C(O)c1ccc2c(c1)nc(Nc1cccc(Cl)c1)c1ccncc12 [silmitasertib]
How it was run: as §1

[2] = compound: O=C1NC(=O)C(c2cnc3ccccn23)=C1c1cn2c3c(cc(F)cc13)CN(C(=O)N1CCCCC1)CC2
How it was run: as §1

entospletinib = compound: c1cn2cc(-c3ccc4cn[nH]c4c3)nc(Nc3ccc(N4CCOCC4)cc3)c2n1 [entospletinib]
How it was run: as §1

Measured: log2 fold change

MED13L (UniProt Q71F56)
inactive: [1] -0.057 | silmitasertib 0.017 | [2] 0.017 | entospletinib -0.052
active: vorinostat -0.253

MARF1 (UniProt Q9Y4F3)
inactive: [1] 0.006 | silmitasertib 0.003 | [2] -0.045 | entospletinib 0.049
active: vorinostat -0.471

LUZP1 (UniProt Q86V48)
active: vorinostat -0.248
inactive: [1] 0.094 | silmitasertib 0.129 | [2] 0.022 | entospletinib -0.03

MAP2K1 (UniProt Q02750)
Chain of UniProt Q02750 (Q02750 whole entry, looked up): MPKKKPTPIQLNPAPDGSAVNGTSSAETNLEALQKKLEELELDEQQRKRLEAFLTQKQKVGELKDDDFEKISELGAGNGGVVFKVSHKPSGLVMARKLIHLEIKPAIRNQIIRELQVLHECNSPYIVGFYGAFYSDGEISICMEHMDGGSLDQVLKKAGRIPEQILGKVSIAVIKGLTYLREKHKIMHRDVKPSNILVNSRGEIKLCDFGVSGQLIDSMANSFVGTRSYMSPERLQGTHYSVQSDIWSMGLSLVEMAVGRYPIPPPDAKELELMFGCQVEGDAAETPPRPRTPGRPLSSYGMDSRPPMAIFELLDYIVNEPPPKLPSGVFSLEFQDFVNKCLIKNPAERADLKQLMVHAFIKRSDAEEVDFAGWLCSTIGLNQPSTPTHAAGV
inactive: [1] -0.005 | vorinostat -0.116 | silmitasertib 0.108 | [2] 0.006 | entospletinib 0.03

KIF14 (UniProt Q15058)
active: vorinostat -0.286
inactive: [1] 0.082 | silmitasertib -0.016 | [2] -0.019 | entospletinib -0.055

KMT2A isoform 3 (UniProt Q03164)
Chain of UniProt Q03164 (Q03164 whole entry, looked up): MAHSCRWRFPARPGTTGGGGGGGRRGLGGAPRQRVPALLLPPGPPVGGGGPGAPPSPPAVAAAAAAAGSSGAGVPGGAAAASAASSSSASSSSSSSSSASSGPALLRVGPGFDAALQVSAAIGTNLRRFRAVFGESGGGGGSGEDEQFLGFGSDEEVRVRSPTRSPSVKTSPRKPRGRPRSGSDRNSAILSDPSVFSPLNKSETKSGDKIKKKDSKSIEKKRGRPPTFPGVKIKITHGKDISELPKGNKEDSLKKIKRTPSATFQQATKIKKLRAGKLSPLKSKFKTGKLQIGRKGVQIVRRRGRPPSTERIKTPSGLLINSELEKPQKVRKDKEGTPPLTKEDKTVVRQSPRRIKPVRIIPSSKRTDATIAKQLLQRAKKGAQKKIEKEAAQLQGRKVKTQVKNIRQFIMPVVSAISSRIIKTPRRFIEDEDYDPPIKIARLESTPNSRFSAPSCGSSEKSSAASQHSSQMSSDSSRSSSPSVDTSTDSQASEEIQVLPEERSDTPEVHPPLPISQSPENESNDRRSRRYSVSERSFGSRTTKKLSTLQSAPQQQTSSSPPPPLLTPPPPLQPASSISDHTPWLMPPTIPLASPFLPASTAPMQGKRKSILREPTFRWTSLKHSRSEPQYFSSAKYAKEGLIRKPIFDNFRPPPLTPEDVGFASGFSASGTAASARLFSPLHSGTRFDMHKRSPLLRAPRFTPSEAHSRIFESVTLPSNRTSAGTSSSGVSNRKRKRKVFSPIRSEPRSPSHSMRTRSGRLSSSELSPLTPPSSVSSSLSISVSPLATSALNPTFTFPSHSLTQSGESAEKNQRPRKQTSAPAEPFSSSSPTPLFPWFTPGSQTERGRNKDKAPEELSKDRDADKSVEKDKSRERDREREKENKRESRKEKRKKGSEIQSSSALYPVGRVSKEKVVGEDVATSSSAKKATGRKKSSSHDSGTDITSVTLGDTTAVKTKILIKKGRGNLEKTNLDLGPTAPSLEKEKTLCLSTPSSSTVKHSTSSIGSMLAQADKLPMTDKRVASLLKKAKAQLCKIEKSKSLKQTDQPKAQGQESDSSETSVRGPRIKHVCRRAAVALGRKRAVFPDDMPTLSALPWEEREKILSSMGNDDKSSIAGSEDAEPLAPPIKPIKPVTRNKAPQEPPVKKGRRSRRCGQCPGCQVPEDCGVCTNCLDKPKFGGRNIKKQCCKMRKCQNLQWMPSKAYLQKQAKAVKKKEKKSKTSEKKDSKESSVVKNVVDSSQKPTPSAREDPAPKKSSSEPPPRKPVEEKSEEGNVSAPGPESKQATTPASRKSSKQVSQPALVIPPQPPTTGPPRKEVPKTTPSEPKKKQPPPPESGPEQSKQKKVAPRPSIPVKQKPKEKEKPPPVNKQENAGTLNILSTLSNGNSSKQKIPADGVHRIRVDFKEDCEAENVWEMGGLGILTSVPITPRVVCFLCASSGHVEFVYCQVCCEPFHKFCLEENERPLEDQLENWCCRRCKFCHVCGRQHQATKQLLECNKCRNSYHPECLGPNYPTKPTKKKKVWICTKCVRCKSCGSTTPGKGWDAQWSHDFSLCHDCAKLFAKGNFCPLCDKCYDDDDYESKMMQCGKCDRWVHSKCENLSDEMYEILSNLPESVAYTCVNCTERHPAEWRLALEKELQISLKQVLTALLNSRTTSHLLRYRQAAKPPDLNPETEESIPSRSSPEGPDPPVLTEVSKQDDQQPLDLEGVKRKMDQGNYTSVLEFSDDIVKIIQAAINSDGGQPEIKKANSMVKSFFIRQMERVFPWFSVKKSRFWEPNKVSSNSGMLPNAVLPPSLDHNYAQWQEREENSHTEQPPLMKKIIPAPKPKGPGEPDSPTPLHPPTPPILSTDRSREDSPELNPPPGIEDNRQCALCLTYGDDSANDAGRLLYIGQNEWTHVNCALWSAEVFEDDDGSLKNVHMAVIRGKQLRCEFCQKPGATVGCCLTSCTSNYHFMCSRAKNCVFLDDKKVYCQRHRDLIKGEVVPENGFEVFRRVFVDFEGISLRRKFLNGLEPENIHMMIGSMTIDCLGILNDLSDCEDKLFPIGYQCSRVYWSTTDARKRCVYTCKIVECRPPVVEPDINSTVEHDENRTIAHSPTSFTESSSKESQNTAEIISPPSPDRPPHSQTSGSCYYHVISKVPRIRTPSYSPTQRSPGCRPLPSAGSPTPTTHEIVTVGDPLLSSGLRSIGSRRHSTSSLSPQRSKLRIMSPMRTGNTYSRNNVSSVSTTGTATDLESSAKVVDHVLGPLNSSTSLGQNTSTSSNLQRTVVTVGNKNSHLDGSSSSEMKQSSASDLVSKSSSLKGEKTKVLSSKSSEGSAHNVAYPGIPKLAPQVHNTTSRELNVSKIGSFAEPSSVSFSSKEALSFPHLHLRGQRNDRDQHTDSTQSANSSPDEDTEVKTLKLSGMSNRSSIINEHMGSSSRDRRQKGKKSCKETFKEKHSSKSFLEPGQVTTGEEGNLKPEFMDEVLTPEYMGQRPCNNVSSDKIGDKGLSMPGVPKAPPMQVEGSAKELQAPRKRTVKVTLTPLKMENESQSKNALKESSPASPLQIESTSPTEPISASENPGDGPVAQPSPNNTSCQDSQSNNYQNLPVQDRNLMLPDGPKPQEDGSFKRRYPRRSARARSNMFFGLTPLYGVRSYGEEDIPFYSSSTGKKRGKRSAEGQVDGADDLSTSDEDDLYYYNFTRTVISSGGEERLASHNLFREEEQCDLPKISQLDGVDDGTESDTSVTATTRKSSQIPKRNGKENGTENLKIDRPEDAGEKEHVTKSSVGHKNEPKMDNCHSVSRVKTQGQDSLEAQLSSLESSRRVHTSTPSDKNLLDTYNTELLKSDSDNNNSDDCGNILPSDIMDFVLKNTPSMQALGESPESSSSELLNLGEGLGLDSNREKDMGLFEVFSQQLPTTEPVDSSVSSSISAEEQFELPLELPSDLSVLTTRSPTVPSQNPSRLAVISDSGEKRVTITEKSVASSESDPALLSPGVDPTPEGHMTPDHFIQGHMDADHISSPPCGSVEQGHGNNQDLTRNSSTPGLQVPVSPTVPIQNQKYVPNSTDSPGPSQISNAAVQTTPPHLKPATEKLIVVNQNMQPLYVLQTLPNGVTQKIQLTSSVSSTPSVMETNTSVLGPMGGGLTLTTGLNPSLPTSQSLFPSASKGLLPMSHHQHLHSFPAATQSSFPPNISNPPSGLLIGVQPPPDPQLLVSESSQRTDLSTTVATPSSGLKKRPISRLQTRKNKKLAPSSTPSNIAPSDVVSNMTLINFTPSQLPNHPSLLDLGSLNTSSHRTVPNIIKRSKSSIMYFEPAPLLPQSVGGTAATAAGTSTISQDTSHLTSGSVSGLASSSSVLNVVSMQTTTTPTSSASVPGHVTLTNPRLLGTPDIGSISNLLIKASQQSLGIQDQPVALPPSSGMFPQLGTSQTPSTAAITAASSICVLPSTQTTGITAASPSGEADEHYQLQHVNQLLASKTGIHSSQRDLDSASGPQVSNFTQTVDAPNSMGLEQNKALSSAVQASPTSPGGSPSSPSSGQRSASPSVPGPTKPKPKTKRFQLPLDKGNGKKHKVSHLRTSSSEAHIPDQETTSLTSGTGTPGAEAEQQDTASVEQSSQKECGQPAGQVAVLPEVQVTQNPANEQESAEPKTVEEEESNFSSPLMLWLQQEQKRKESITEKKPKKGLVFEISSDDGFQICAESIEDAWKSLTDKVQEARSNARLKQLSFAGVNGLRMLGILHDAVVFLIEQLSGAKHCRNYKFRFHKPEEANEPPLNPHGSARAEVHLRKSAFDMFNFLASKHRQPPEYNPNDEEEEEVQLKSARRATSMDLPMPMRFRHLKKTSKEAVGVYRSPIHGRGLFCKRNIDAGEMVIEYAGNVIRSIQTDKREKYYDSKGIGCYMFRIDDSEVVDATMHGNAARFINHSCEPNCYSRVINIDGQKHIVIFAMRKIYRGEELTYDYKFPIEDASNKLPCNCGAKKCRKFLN
inactive: [1] 0.046 | vorinostat 0.101 | silmitasertib 0.012 | [2] 0.066 | entospletinib -0.034

MAPK6 (UniProt Q16659)
Chain of UniProt Q16659 (Q16659 whole entry, looked up): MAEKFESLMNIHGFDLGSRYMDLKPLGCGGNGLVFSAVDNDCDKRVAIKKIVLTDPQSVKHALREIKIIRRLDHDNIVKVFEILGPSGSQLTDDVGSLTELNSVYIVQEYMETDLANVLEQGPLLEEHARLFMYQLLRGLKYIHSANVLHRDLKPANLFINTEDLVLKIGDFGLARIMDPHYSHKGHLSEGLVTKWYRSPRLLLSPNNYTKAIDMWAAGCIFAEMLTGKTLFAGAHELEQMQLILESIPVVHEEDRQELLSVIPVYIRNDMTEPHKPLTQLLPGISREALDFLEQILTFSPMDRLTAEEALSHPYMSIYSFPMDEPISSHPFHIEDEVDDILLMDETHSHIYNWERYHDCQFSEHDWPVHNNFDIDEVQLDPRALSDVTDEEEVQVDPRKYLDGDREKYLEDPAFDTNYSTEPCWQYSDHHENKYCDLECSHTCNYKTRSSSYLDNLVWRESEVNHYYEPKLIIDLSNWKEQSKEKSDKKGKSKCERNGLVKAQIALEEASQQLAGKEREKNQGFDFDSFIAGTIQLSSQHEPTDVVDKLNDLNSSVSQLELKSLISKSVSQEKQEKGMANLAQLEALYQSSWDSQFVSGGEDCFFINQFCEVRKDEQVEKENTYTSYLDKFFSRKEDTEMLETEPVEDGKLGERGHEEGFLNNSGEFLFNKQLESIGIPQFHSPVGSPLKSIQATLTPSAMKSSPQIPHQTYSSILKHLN
inactive: [1] -0.04 | vorinostat -0.033 | silmitasertib 0.033 | [2] 0.035 | entospletinib 0.024

MAP2K3 isoform 3 (UniProt P46734)
inactive: [1] -0.033 | silmitasertib 0.149 | [2] 0.025 | entospletinib 0.072
active: vorinostat -0.577

MOSPD2 (UniProt Q8NHP6)
active: [1] -0.364
inactive: vorinostat 0.039 | silmitasertib 0.071 | [2] -0.02 | entospletinib -0.074
